The text below walks through data of PubChem BioAssay AID1159580 (chemical genetic matrix, 2015).

This experiment in a line: chemical genetic growth profiling, strain panel (AID 1159580).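 Note: tested at 20 µM; growth read once vehicle control cultures reached saturation at 30 °C; 1 = growth at the plate median or of vehicle wells; lower values mean less growth of the strain.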 To be noted: S. cerevisiae deletion strains, growth OD.
Setting [1] is: locus YAL040C, strain CLN3, hits give low values.
The mark [2] stands for this setting: locus YCL061C, strain MRC1 (second series), hits give low values.
Where [3] appears, read: locus YDR363W, strain ESC2, hits give low values.
[4] abbreviates: locus YER002W, strain NOP16, hits give low values.
The mark [5] stands for this setting: locus YGR229C, strain SMI1, hits give low values.
Setting [6] is: locus YMR263W, strain SAP30, hits give low values.
[7] abbreviates: locus YMR307W, strain GAS1, hits give low values.
Where [8] appears, read: locus YNL128W, strain TEP1, hits give low values.
Setting [9] is: locus YNL153C, strain GIM3, hits give low values.
Where [10] appears, read: locus YNL175C, strain NOP13, hits give low values.
Where [11] appears, read: locus YNL197C, strain WHI3, hits give low values.
The mark [12] stands for this setting: locus YNL224C, strain SQS1, hits give low values.
[13] abbreviates: locus YNL322C, strain KRE1, hits give low values.
Where [14] appears, read: locus YOR083W, strain WHI5 (second series), hits give low values.
Where [15] appears, read: locus YPL055C, strain LGE1, hits give low values.
Setting [16] is: locus YPL241C, strain CIN2, hits give low values.

Screen size: about 5,500 compounds; about 2,000 (36%) were called active. Inconclusive results (about 18%) are left out. The list shows a part of the results. Values without a mark were called inactive. Cut-off read from the data, not from the text of the source: active = normalized growth mostly below about 0.91 (no sharp cut-off); inconclusive = no clear call, values can overlap the other calls; inactive = mostly above about 0.92.

As for `C[C@@H](NCCc1ccc(O)cc1)[C@@H](O)c1ccc(O)cc1`, the normalized growth under setting [1] is 0.986; the normalized growth under setting [2] was 0.989; the normalized growth (locus YDR150W, strain NUM1, hits give low values) was 1.01; the normalized growth under setting [3] is 0.991; the normalized growth under setting [4] was 0.992; the normalized growth under setting [5] was 0.99. For the same compound, the normalized growth (locus YJR075W, strain HOC1, hits give low values) is 0.993; the normalized growth under setting [6] is 0.986; the normalized growth under setting [7] was 1.02; the normalized growth under setting [8] was 0.994; the normalized growth under setting [9] is 1.03; the normalized growth under setting [10] is 0.999. The normalized growth reads like this: under setting [11], 0.992; under setting [12], 0.991; under setting [13], 0.974; under setting [14], 1; under setting [15], 0.995.

With `CC(CCc1ccc(O)cc1)NCCc1ccc(O)c(O)c1` (stereo not given), the normalized growth by setting is: under setting [1], 1.01; under setting [2], 0.812 (active); under setting [3], 0.969; under setting [4], 0.993; under setting [5], 0.708 (active); under setting [6], 1.01. Further, the normalized growth is, setting by setting: under setting [7], 0.947; under setting [8], 1.01; under setting [9], 0.944; under setting [10], 1.01; under setting [11], 1.03; under setting [12], 1.02. Also, the normalized growth was 0.98 under setting [14], 0.756 (active) under setting [15] and 0.927 (active) under setting [16].

Turning to `CCCN(CCC)CCc1ccc(O)c(O)c1`, the normalized growth is, setting by setting: under setting [1], 1.03; under setting [2], 1; under setting [3], 1.04; under setting [4], 1.01; (locus YGR078C, strain PAC10, hits give low values) 0.992; under setting [6], 0.995. Moreover, the normalized growth under setting [9] was 1; the normalized growth under setting [10] is 0.997; the normalized growth under setting [11] was 1; the normalized growth under setting [12] was 0.994; the normalized growth under setting [13] was 1.02; the normalized growth under setting [14] was 1.01. Further, the normalized growth under setting [16] was 1.
